IP6K1 inhibitor: Primary qHTS assay for small molecule inhibitors of Inositol hexaphosphate kinase 1 (IP6K1). Inositol hexakisphosphate kinase 1 (Homo sapiens), Q92551. IP6K1 kinase, ADP-Glo luminescence, 2 h; hits give low values. activity change, % (series mostly up to about 58 µM). 140,000 compounds, 0.81% hits. AID 1645851, 2021; in the data active = activity change below about -25%; also: % is scaled to controls: 0 for no effect and ±100 for the full control effect
Target sequence (Q92551 whole entry, looked up): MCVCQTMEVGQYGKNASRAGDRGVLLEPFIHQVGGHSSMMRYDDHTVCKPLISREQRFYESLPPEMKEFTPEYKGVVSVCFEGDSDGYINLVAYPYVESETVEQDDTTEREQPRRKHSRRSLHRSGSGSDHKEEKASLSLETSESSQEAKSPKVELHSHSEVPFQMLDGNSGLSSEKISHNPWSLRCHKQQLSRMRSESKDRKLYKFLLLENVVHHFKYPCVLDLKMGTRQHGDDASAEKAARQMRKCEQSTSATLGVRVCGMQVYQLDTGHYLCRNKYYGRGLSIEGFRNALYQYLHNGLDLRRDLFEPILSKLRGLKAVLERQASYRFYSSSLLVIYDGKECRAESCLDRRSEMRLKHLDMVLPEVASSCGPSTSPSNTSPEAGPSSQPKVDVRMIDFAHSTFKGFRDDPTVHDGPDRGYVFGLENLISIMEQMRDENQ
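ADP-Glo luminescence measures ADP made by human IP6K1 during a 2 h RT reaction with ATP/IP6 (mix at 1.3 mM/130 uM); top library doses 57.5 and 19.1 uM final.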
KDM5B inh: Primary screen for KDM5B Histone Demethylases FDH-coupled qHTS | Lysine-specific demethylase 5B (Homo sapiens), Q9UGL1 | KDM5B demethylase, FDH-coupled NADH fluorescence (FDH is formaldehyde dehydrogenase) | Potency, µM (doses to about 57.7 µM), hits mostly inhibitors | 220,000 compounds, 2.6% hits | AID 1347165, 2019; also: potency is read from the fitted curve at half-maximal effect; 0% is about no effect; nearly all actives have a fitted effect of over 70% in size
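qHTS format, multiple compound concentrations. Buffer 50 mM HEPES pH 7.5/0.01% Tween-20; 200 nM KDM5BΔAP final; 10 min compound preincubation; substrate-mix levels 12.5 µM peptide, 25 µM α-KG, 0.25 mM NAD⁺; 30 min RT; ΔRFU.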
IP6K1 inh cnf: Confirmatory qHTS assay for small molecule inhibitors of Inositol hexaphosphate kinase 1 (IP6K1) | recombinant IP6K1 kinase, ADP-Glo luminescence, 2 h | AID 1645852, 2021 | shares compounds with IP6K1 inhibitor | Potency, µM (series often up to 49 µM), for the others: at the highest dose activity change, negative = inhibition, most hits filed as inhibitors | 1,200 compounds, 13% hits; also: potency is read from the fitted curve at half-maximal effect; % is scaled to controls: 0 for no effect and ±100 for the full control effect; nearly all actives have a fitted effect of over 65% in size
Starred values were filed as active, the others as inactive. A selection: hits, their analogues and other compounds. The true share with any hit is near 2.8%. Unless noted, calls follow the shape of the dose curve; as a rule, active = well fitted inhibition curve with a large enough effect; inconclusive = small, poorly fitted or top-dose-only effect; inactive = no such curve, though single readings can be large or run the other way.

Results for Cc1ccc(C)c(N2CCN(C(=O)Cn3cnc4onc(-c5ccc(F)cc5)c4c3=O)CC2)c1 ?
IP6K1 inhibitor: 8; KDM5B inh: inactive

Results for Cc1nn(-c2ccccc2)c2sc(C(=O)Nc3cccc(O)c3)cc12 ?
IP6K1 inhibitor: -27*; KDM5B inh: inactive; IP6K1 inh cnf: inconclusive

How did COc1ccc(OC2CCN(C(C)=O)CC2)c(C(=O)NC(C)Cc2cccnc2)c1 (stereo not drawn) do in these assays?
IP6K1 inhibitor: 10; KDM5B inh: inconclusive

What do the screens show for `O=C(NCCc1ccccc1)c1ccc2nccn2c1`?
IP6K1 inhibitor: 17

Results for O=C(N[C@@H]1C[C@H]2CC[C@@H]1C2)c1ccc(F)cc1 ?
KDM5B inh: inactive

What do the screens show for `CC(C)Cc1cc(C(=O)N2C[C@H](C3CC3)[C@@H](N)C2)n(C)n1`?
IP6K1 inhibitor: -8; KDM5B inh: inactive

What do the screens show for `COc1ccc(-c2c(C)c3ccc(OCCN4CCN(C)CC4)cc3oc2=O)cc1OC`?
KDM5B inh: inactive

What do the screens show for `O=C(O)c1cccc(NC(=O)c2cccc(S(=O)(=O)Nc3cccc(C(=O)O)c3)c2)c1`?
IP6K1 inhibitor: -28*; KDM5B inh: inconclusive; IP6K1 inh cnf: inconclusive

What do the screens show for `O=C(C1CC1)N1CCC(Cc2nc(-c3ccccc3)n[nH]2)C1` (stereo not drawn)?
IP6K1 inhibitor: 8; KDM5B inh: inactive

What do the screens show for `Cc1ccc(S(=O)(=O)N2CCCc3cc(NS(=O)(=O)c4cccc(Cl)c4)ccc32)cc1`?
IP6K1 inhibitor: -26*; KDM5B inh: inactive; IP6K1 inh cnf: 6%

How did CCOc1nccnc1NC1CCN(C(=O)c2cccs2)CC1 do in these assays?
IP6K1 inhibitor: -5; KDM5B inh: inconclusive

What do the screens show for `Cc1ccccc1CC(=O)NC12CC3CC(CC(C3)C1)C2`?
KDM5B inh: inactive

Results for O=C(N[C@H](C1CCNCC1)C1CC(O)C1)c1ccccc1C(F)(F)F (stereo partly drawn) ?
IP6K1 inhibitor: 1; KDM5B inh: inactive

How did Fc1ccc(C2Cn3nnc(-c4nc(-c5ccc6c(c5)OCO6)no4)c3CO2)cc1 (stereo not drawn) do in these assays?
IP6K1 inhibitor: -28*; KDM5B inh: inactive; IP6K1 inh cnf: -16%

How did COc1ccc(C(=O)NCC(=O)N2CCCCCCNC(=O)CC2c2ccccc2)cc1 (stereo not drawn) do in these assays?
IP6K1 inhibitor: 0; KDM5B inh: inactive

Results for O=C(O)c1ccc(Nc2ncc3c(n2)-c2ccc(Cl)cc2C(c2c(F)cccc2F)=NC3)cc1 ?
IP6K1 inhibitor: -49*; IP6K1 inh cnf: 10µM*

How did COc1ccc(CNC(=O)C2=CC(c3ccc(OC)c(OC)c3)=NS(=O)(=O)N2C)cc1 do in these assays?
IP6K1 inhibitor: -10; KDM5B inh: inactive

Results for Fc1ccc(-c2csc(=Nc3cccc(C(F)(F)F)c3)n2Cc2ccc3c(c2)OCO3)cc1 ?
IP6K1 inhibitor: -26*; KDM5B inh: inconclusive; IP6K1 inh cnf: 2%

Results for COc1cc2oc(=O)c(CC(=O)NCc3ccc(F)cc3)c(C)c2cc1OC ?
KDM5B inh: inactive

What do the screens show for `Cc1nn2c(c1-c1ccccc1N1CCCC1)N(C(=O)c1cccc(N(C)C)c1)CCC2`?
IP6K1 inhibitor: 11; KDM5B inh: inconclusive

How did Cc1cccc(CN2CCNc3cc(-c4ccnc(C)c4)ncc3C2)c1 do in these assays?
IP6K1 inhibitor: -29*; KDM5B inh: inconclusive; IP6K1 inh cnf: -17%

How did Cc1cc(C)cc(NC(=O)c2cc3n(n2)CC(c2ccc4c(c2)OCO4)OC3)c1 (stereo not drawn) do in these assays?
IP6K1 inhibitor: 26; KDM5B inh: inconclusive

Results for Cc1ccccc1C1=CCN(c2ncc(NC(=O)c3ccc(Cl)cc3)cc2C(=O)O)CC1 ?
IP6K1 inhibitor: 4; KDM5B inh: inactive

What do the screens show for `Cc1nc2scc(CC(=O)N3CCCC3)n2c(=O)c1-c1cc(C)n(-c2ccc(F)cc2)n1`?
IP6K1 inhibitor: 29; KDM5B inh: inconclusive

How did O=C(CNC(=O)c1cccc(-c2ccsc2)c1)NCc1ccc(F)cc1 do in these assays?
IP6K1 inhibitor: 0

Results for Cc1ccc(-n2nc(-c3c(C)nc4scc(CC(=O)N5CCCC5)n4c3=O)cc2C)cc1 ?
IP6K1 inhibitor: 12; KDM5B inh: inconclusive

What do the screens show for `CCCOc1ccccc1Oc1ncccc1CNC(=O)Nc1cccnc1`?
KDM5B inh: inactive

How did c1ccc(-c2noc(-c3ccn4c(CN5CCSCC5)nnc4c3)n2)cc1 do in these assays?
IP6K1 inhibitor: 16; KDM5B inh: inconclusive

How did CC(C)C[C@H](C(=O)O)c1cc(-c2ccc(C(F)(F)F)cc2)cc(-c2ccc(C(F)(F)F)cc2)c1 do in these assays?
IP6K1 inhibitor: -30*; IP6K1 inh cnf: inconclusive

What do the screens show for `CCS(=O)c1ccccc1C(=O)NCc1ccc(C)cc1` (stereo not drawn)?
KDM5B inh: inactive

Results for COc1ccccc1CCNC(=O)CCc1c(C)c2cc3c(C)c(C)oc3cc2oc1=O ?
IP6K1 inhibitor: -25*; KDM5B inh: inconclusive; IP6K1 inh cnf: -13%

What do the screens show for `Cc1ccc(C(=O)N[C@@H]2C=C(C(=O)N[C@@H](CCS(C)(=O)=O)C(N)=O)C[C@@H](O)[C@@H]2O)cc1`?
IP6K1 inhibitor: -6; KDM5B inh: inactive

How did Cc1cc(O)c2ccccc2c1O do in these assays?
IP6K1 inhibitor: -28*; IP6K1 inh cnf: inconclusive

How did CN(Cc1noc(C2CCCC2)n1)c1cc(C2CC(O)C2)ncn1 (stereo not drawn) do in these assays?
IP6K1 inhibitor: -28*; KDM5B inh: inactive; IP6K1 inh cnf: -3%

How did COc1ccc(C2Cn3cnc(-c4nc(-c5ccsc5)no4)c3CO2)cc1 (stereo not drawn) do in these assays?
IP6K1 inhibitor: 4; KDM5B inh: inconclusive

How did Cc1ccc(CN(Cc2ccco2)c2cnc(S(C)(=O)=O)nc2C(=O)Nc2ccc(Br)cc2)o1 do in these assays?
IP6K1 inhibitor: -27*; KDM5B inh: inconclusive; IP6K1 inh cnf: -11%

What do the screens show for `COc1cccc(C(=O)N2C[C@@H](CO)[C@H](c3nc(C4CC4)no3)C2)c1`?
IP6K1 inhibitor: 6; KDM5B inh: inactive

How did CCn1nccc1C(=O)N1CC(c2nnc(C(C)C)o2)C2(CCOCC2)C1 (stereo not drawn) do in these assays?
IP6K1 inhibitor: 13; KDM5B inh: inactive

How did Cc1ccc(OCCCCn2cnc3ccccc32)cc1 do in these assays?
IP6K1 inhibitor: -33*; KDM5B inh: inconclusive; IP6K1 inh cnf: inconclusive

How did CCCc1cc(NCCN(C)C)n2nc(C)c(-c3ccccc3)c2n1 do in these assays?
KDM5B inh: inactive

What do the screens show for `CCNc1ncnc2sc3c(c12)CCN(C(=O)CCOC)C3`?
IP6K1 inhibitor: -9; KDM5B inh: inconclusive

How did COc1ccc(-c2noc(N3CCc4ccccc43)n2)cc1 do in these assays?
IP6K1 inhibitor: -10; KDM5B inh: inactive

How did Cc1ccc(-c2cc3c(=O)n(CCNC(=O)c4cccc(Cl)c4)ccn3n2)cc1C do in these assays?
IP6K1 inhibitor: -16; KDM5B inh: inactive

Results for COc1ccc(C2=NOC3(CCN(Cc4ccc(N(C)C)cc4)C3)C2)cc1 (stereo not drawn) ?
IP6K1 inhibitor: 7; KDM5B inh: inconclusive
